Like-named read-outs stand apart in the source and are kept apart here.

The source of these data is publication PMC11062922 (Nature Chemical Biology, 2023).

The test system of one test is AAK1. Further details: species or system human, MV4-11 + K-562 + COLO205 + SK-N-BE2 + OVCAR-8. The settings on record: read-out: apparent Kd, n = 1.
A further test deals with BMP2K. Also on record: species or system human, MV4-11 + K-562 + COLO205 + SK-N-BE2 + OVCAR-8. To be noted: read-out: apparent Kd, n = 1.
The next test has as its target Q6ZSR9 (human, UniProt Q6ZSR9). Further details: species or system MV4-11 + K-562 + COLO205 + SK-N-BE2 + OVCAR-8. The settings on record: read-out: apparent Kd, n = 1.
For a further test, the system named is CLK4. Further details: species or system human, MV4-11 + K-562 + COLO205 + SK-N-BE2 + OVCAR-8. The settings on record: read-out: apparent Kd, n = 1.
A further test relates to CSNK2A1;CSNK2A3. Also on record: species or system human, MV4-11 + K-562 + COLO205 + SK-N-BE2 + OVCAR-8. To be noted: read-out: apparent Kd, n = 1.
The next test deals with CSNK2A2. Also on record: species or system human, MV4-11 + K-562 + COLO205 + SK-N-BE2 + OVCAR-8. To be noted: read-out: apparent Kd, n = 1.
Another test has as its system FLT4. Further details: species or system human, MV4-11 + K-562 + COLO205 + SK-N-BE2 + OVCAR-8. To be noted: read-out: apparent Kd; compound concentrations:100 nM and 1000 nM (sheet 'Samples'); n = 1.
Another test deals with GAK. Also on record: species or system human, MV4-11 + K-562 + COLO205 + SK-N-BE2 + OVCAR-8. The settings on record: read-out: apparent Kd, n = 1.
The test system of a further test is MELK. Also on record: species or system human, MV4-11 + K-562 + COLO205 + SK-N-BE2 + OVCAR-8. The settings on record: read-out: apparent Kd; compound concentrations:100 nM and 1000 nM (sheet 'Samples'); n = 1.
The next test deals with NUAK1. Also on record: species or system human, MV4-11 + K-562 + COLO205 + SK-N-BE2 + OVCAR-8. To be noted: read-out: apparent Kd; compound concentrations:100 nM and 1000 nM (sheet 'Samples'); n = 1.
In another test the test system is PAK4. Further details: species or system human, MV4-11 + K-562 + COLO205 + SK-N-BE2 + OVCAR-8. The settings on record: read-out: apparent Kd; compound concentrations:100 nM and 1000 nM (sheet 'Samples'); n = 1.
In another test the test system is PKN1. Further details: species or system human, MV4-11 + K-562 + COLO205 + SK-N-BE2 + OVCAR-8. To be noted: read-out: apparent Kd, n = 1.
Another test concerns PRKAG1. Also on record: species or system human, MV4-11 + K-562 + COLO205 + SK-N-BE2 + OVCAR-8. To be noted: read-out: apparent Kd, n = 1.
The subject of the next test is RET. Further details: species or system human, MV4-11 + K-562 + COLO205 + SK-N-BE2 + OVCAR-8. The settings on record: read-out: apparent Kd; compound concentrations:100 nM and 1000 nM (sheet 'Samples'); n = 1.
The subject of another test is SIK2. Further details: species or system human, MV4-11 + K-562 + COLO205 + SK-N-BE2 + OVCAR-8. The settings on record: read-out: apparent Kd; compound concentrations:100 nM and 1000 nM (sheet 'Samples'); n = 1.
The next test relates to CLK1. Also on record: species or system human, MV4-11 + K-562 + COLO205 + SK-N-BE2 + OVCAR-8. To be noted: read-out: apparent Kd, n = 1.
The subject of the next test is GSK3A. Also on record: species or system human, MV4-11 + K-562 + COLO205 + SK-N-BE2 + OVCAR-8. To be noted: read-out: apparent Kd, n = 1.
A further test concerns GSK3B. Also on record: species or system human, MV4-11 + K-562 + COLO205 + SK-N-BE2 + OVCAR-8. The settings on record: read-out: apparent Kd, compound concentrations: 100 nM and 1000 nM (sheet 'Samples'), n = 1.
Another test relates to PKN3. Also on record: species or system human, MV4-11 + K-562 + COLO205 + SK-N-BE2 + OVCAR-8. To be noted: read-out: apparent Kd; compound concentrations:100 nM and 1000 nM (sheet 'Samples'); n = 1.
Setting [1] is: compound concentrations:100 nM and 1000 nM (sheet 'Samples').

Sequence of Q6ZSR9 (Q6ZSR9 whole entry, looked up): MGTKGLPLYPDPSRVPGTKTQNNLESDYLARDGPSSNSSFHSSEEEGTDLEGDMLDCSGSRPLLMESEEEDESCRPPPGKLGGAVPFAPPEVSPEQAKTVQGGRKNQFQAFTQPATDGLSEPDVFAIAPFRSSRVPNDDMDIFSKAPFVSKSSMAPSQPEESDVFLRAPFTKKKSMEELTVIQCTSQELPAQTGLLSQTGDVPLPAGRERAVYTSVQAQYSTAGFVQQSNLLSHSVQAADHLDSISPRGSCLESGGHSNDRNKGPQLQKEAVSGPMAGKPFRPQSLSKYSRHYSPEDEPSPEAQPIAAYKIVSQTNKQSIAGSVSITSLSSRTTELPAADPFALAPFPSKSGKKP

Turning to `Cn1cc(C2=C(c3c(S(C)=O)n(C)c4ccccc34)C(=O)NC2=O)c2ccccc21` (centres unmarked) [RO0317379-000], the potency estimated from few doses was 0.217 µM in the test with AAK1 (compound concentrations: 100 nM and 1000 nM (sheet 'Samples'), CATDS: 0.257155893587458); 1.05 µM in the test on BMP2K (compound concentrations: 100 nM and 1000 nM (sheet 'Samples'), CATDS: 0.121414398934197); 0.142 µM with Q6ZSR9 (compound concentrations: 100 nM and 1000 nM (sheet 'Samples'), CATDS: 0.33733581248504402).

For `COc1cc[nH]c1/C=C1\C(=O)Nc2ccc(F)c(C#C[C@@H](O)[C@@H](N)[C@@H](C)O)c21` [RO0283120-000], the potency estimated from few doses in the test on AAK1 (setting [1]) is 0.171 µM; in the test with BMP2K (setting [1]), 0.0843 µM; in the test on CLK4 (setting [1]), 1.36 µM; in the test on CSNK2A1;CSNK2A3 (setting [1]) it was 0.75 µM; with CSNK2A2 (setting [1]), 0.497 µM; in the test with FLT4 it was 1.67 µM. Further, the potency estimated from few doses is 0.868 µM with GAK (setting [1]); 0.679 µM in the test on MELK; 0.0203 µM with NUAK1; 0.35 µM in the test on PAK4; 0.959 µM in the test with PKN1 (setting [1]); 0.821 µM in the test with PRKAG1 (setting [1]). Further, the potency estimated from few doses with Q6ZSR9 (setting [1]) is 0.208 µM; in the test with RET, 0.117 µM; in the test on SIK2, 0.878 µM.

As for `Cn1cc(C2=C(c3ccc(OC[C@@H](O)CO)cc3)C(=O)NC2=O)c2ccccc21` [RO3208546-000], the potency estimated from few doses in the test with AAK1 (compound concentrations: 100 nM and 1000 nM (sheet 'Samples'), CATDS: 3.6946772477140302E-2) is 1.32 µM; with CLK1 (compound concentrations: 100 nM and 1000 nM (sheet 'Samples'), CATDS: 3.5256752059163503E-2) it was 1.51 µM; in the test on GAK (compound concentrations: 100 nM and 1000 nM (sheet 'Samples'), CATDS: 4.3278259075416499E-2) it was 0.885 µM; in the test on GSK3A (compound concentrations: 100 nM and 1000 nM (sheet 'Samples'), CATDS: 5.7986352312034098E-2), 0.489 µM; in the test on GSK3B (CATDS: 4.5953894166210499E-2), 0.774 µM; in the test on PRKAG1 (compound concentrations: 100 nM and 1000 nM (sheet 'Samples'), CATDS: 4.3402383935848998E-2), 0.879 µM. Further, the potency estimated from few doses with Q6ZSR9 (compound concentrations: 100 nM and 1000 nM (sheet 'Samples'), CATDS: 3.3781584093652402E-2) is 1.72 µM.

Turning to `CCn1c(-c2nonc2N)nc2cncc(C(=O)N3CC[C@H](N)C3)c21.Cl` [SB-772077-B], the potency estimated from few doses in the test with AAK1 (setting [1]) is 1.7 µM; in the test on GSK3A (setting [1]), 1.1 µM; with PKN1 (setting [1]), 0.484 µM; in the test on PKN3, 1.71 µM; with Q6ZSR9 (setting [1]), 1.88 µM.

Consider `CC(C)(CO)CNC(=O)c1ccc2c(c1)/C(=N/Nc1ccc(S(N)(=O)=O)cc1)C(=O)N2` [GW301784X], for which the potency estimated from few doses in the test on AAK1 (setting [1]) is 1.82 µM; with BMP2K (setting [1]) it was 1.84 µM; with CLK1 (setting [1]), 0.878 µM; in the test with CLK4 (setting [1]), 0.612 µM; with CSNK2A1;CSNK2A3 (setting [1]) it was 0.12 µM; in the test with CSNK2A2 (setting [1]), 0.0643 µM. The potency estimated from few doses with Q6ZSR9 (setting [1]) was 1.6 µM.

As to `Nc1nccc(-c2ccc3c(N)n[nH]c3c2)n1` [GSK1034945A], the potency estimated from few doses was 0.194 µM in the test on AAK1 (setting [1]); 0.194 µM in the test with BMP2K (setting [1]); 0.0354 µM with CLK1 (setting [1]); 0.025 µM in the test on CLK4 (setting [1]); 0.828 µM with MELK; 0.225 µM with Q6ZSR9 (setting [1]).

For the molecule `NS(=O)(=O)c1ccc(N/N=C2\C(=O)Nc3ccc4ncccc4c32)cc1` [GW305178X], the potency estimated from few doses in the test with AAK1 (compound concentrations: 100 nM and 1000 nM (sheet 'Samples'), CATDS: 4.5052292202984998E-2) is 1.34 µM; in the test on BMP2K (compound concentrations: 100 nM and 1000 nM (sheet 'Samples'), CATDS: 4.3500032535549099E-2), 1.51 µM; in the test on CSNK2A1;CSNK2A3 (compound concentrations: 100 nM and 1000 nM (sheet 'Samples'), CATDS: 3.8490357435000497E-2), 2.36 µM; in the test on CSNK2A2 (compound concentrations: 100 nM and 1000 nM (sheet 'Samples'), CATDS: 4.2211322900730999E-2), 1.67 µM; in the test with Q6ZSR9 (compound concentrations: 100 nM and 1000 nM (sheet 'Samples'), CATDS: 4.4355829104281E-2), 1.41 µM.

For the molecule `Cl.Cl.NCC(NC(=O)c1cc(-c2ccnc3[nH]ccc23)cs1)c1ccccc1.NCC(NC(=O)c1cc(-c2ccnc3[nH]ccc23)cs1)c1ccccc1` (centres unmarked) [GSK1229959A], the potency estimated from few doses in the test on AAK1 (compound concentrations: 100 nM and 1000 nM (sheet 'Samples'), CATDS: 3.6384638335370603E-2) is 0.0796 µM; in the test with BMP2K (compound concentrations: 100 nM and 1000 nM (sheet 'Samples'), CATDS: 3.4118166315235399E-2), 0.0971 µM; with CLK4 (compound concentrations: 100 nM and 1000 nM (sheet 'Samples'), CATDS: 1.8316449367944E-2), 1.24 µM; with GAK (compound concentrations: 100 nM and 1000 nM (sheet 'Samples'), CATDS: 3.7046569699604799E-2) it was 0.0755 µM; in the test with GSK3B (CATDS: 1.8491508517635601E-2), 1.17 µM; with PKN1 (compound concentrations: 100 nM and 1000 nM (sheet 'Samples'), CATDS: 2.9664861147502199E-2), 0.155 µM. The potency estimated from few doses in the test on PRKAG1 (compound concentrations: 100 nM and 1000 nM (sheet 'Samples'), CATDS: 1.9025331184012301E-2) is 1.01 µM; in the test with Q6ZSR9 (compound concentrations: 100 nM and 1000 nM (sheet 'Samples'), CATDS: 3.4885156977357598E-2), 0.0906 µM.
